Inconclusive results are not listed. A number with no mark means an inactive call. The source made the active and inactive calls. The call rests on the fitted dose curve; in most records, active means well fitted activation curve with a large enough effect in the repeat runs; inconclusive means weak or mixed curves; inactive means flat fitted curve, though single readings scatter.
experiment: A CellTox Green Cytotoxicity Assay to monitor cytotoxicity in HEK293 cells - 32 hour (AID 1224881); conditions: CellTox Green fluorescence; series mostly up to 76.8 µM; cytotoxicity increase: at the top concentration; further: nearly all actives have a fitted effect of over 40% in size
Excerpt: National Center for Advancing Translational Sciences [NCATS]
NIH Chemical Genomics Center [NCGC]
U.S. Environmental Protection Agency [EPA]
National Institutes of Environmental Health Sciences [NIEHS]
National Toxicology Program [NTP]
Cell-based models are critical for drug discovery. Determining the natural cytotoxic effects resulting from test compounds is an essential research activity. A CellTox Green Cytotoxicity Assay to monitor cytotoxicity in real time of continues cell culture during 40 hours of the compound treatment was used to screen Tox21 10K library compounds in Hek293 cells. CellTox Green Cytotoxicity Assay is a nonlytic, homogeneous, biofluorescent method to measure cytotoxicity in cell culture after experimental manipulation. The assay system uses a proprietary asymmetric cyanine dye that is excluded from viable cells but preferentially stains the dead cell's DNA. […] Viable cells produce no appreciable increases in fluorescence. Therefore, the fluorescence signal produced by the binding interaction with dead cell DNA is proportional to cytotoxicity.
The mixture of Hek293 cell suspension and reagents were dispensed at 600cells/6 ul/well in 1536-well tissue culture treated black solid bottom plates using a Multidrop dispenser. After the assay plates were incubated at a 37 C/5% CO2 incubator for 5 hours, 23 nL of compounds dissolved in DMSO, positive and negative controls was transferred to the assay plate by a pintool work station. The plates were incubated at 37 C for 40 hours. The fluorescence intensity were measured at 0h, 8h, 16h, 24h, 32h and 40h time points using ViewLux plate reader during compound treatment.
On the % scale 0 is the no-effect control and ±100 the full control effect; potency means the concentration at half of the fitted maximal effect.

Structure (SMILES) | Potency | cytotoxicity increase
O=C1CCC(C2CCCCC2)CC1 | 43.6 µM (active) | 
O=C1N(c2ccccc2)c2ccccc2C1(Cc1ccncc1)Cc1ccncc1 |  | -2.83% [at 35.3 µM]
CCCCCCCCCC#N |  | 4.02%
CN(CC1(C)CCCO1)S(=O)(=O)c1ccc(Cl)c(S(N)(=O)=O)c1 (stereo not given) |  | 0.421% [at 35.3 µM]
Cc1nc(N)nc(N)c1-c1ccc(Cl)c(Cl)c1 |  | 19% [at 35.3 µM]
COC(=O)/C=C(/C)N |  | 0.92% [at 35.3 µM]
CC(C)CC(=O)OCc1ccccc1 |  | 13.1%
O=C(CC(=O)C(F)(F)F)c1ccccc1 |  | 7.1%
CCCCNC(=S)NCCCC |  | -3%
O=[N+]([O-])c1nccn1CO[C@@H](CO)[C@H](O)CO |  | 3.36% [at 35.3 µM]
CCCCCCCCc1ccc(S(=O)(=O)O)cc1 | 54.5 µM (active) | 
Cc1cccc(C)c1NC(=O)CN1CCCCCC1 |  | 1.19% [at 35.3 µM]
CC(C)S |  | 1.71%
CC(=O)OC1C2(C)CCC(C2)C1(C)C (stereo not given) |  | 1.57%
CCCCCCC |  | 10.3%
CN1[C@@H]2CC[C@H]1CC(OC(=O)c1c[nH]c3ccccc13)C2 (stereo not given in full) |  | -5.75% [at 35.3 µM]
CCCCCCCCCCCCCCCCOP(=O)([O-])OCC[N+](C)(C)C |  | 27.9% [at 35.3 µM]
COc1ccccc1N1CCN(CCCNc2cc(=O)n(C)c(=O)n2C)CC1 |  | -0.0154% [at 35.3 µM]
NCCCN1CCN(CCCN)CC1 |  | -13.8%
NNS(=O)(=O)c1ccc(Oc2ccc(S(=O)(=O)NN)cc2)cc1 |  | 3.17%

Structure (SMILES) | Potency | cytotoxicity increase
C=O |  | -5.11%
CC(C)(C)c1ccc(OC(=O)c2ccccc2O)cc1 |  | 3.1%
N#CSCC(=O)O |  | -0.89% [at 35.3 µM]
CN1C(=O)CC(c2ccccc2)C1=O (stereo not given) |  | -12.6% [at 35.3 µM]
C[C@@H]1CN(c2c(F)c(N)c3c(=O)c(C(=O)O)cn(C4CC4)c3c2F)C[C@H](C)N1 |  | 5.84% [at 15.8 µM]
CC1=C(CC(=O)O)c2cc(F)ccc2/C1=C\c1ccc(S(C)(=O)=O)cc1 |  | -2.45% [at 35.3 µM]
COc1ccc(S(=O)(=O)Nc2nnc(CC(C)C)s2)cc1 |  | -18.4% [at 35.3 µM]
O=C(O)[C@@H]1CSCN1 |  | -0.685% [at 35.3 µM]
Cc1ccc([N+](=O)[O-])cc1Cl |  | 3.96%
CN(C)Cc1ccccc1 |  | -1.49%
CCCC(CCC)(C(=O)OCC)C(=O)OCC |  | -5.81% [at 35.3 µM]
O=C(C(Cl)Cl)N1CCOC12CCCCC2 |  | 1.58%
CCCCCCOc1ccc(N)cc1 |  | 28.6%
CCCCCCCOC(=O)CCC |  | 29.2%
O=C(CCCl)NCc1ccccc1 |  | -0.593% [at 35.3 µM]
CCc1cc2cc(OC)c(OC)cc2c(Cc2ccccc2)n1 |  | -3.35% [at 35.3 µM]
CC(=O)O[C@H]1CC[C@@]2(C)C(=CC[C@@H]3[C@@H]2CC[C@]2(C)C(C(C)=O)=CC[C@@H]32)C1 |  | 6.08% [at 35.3 µM]
CC(C)C(=O)OCC(C)(C)C(O)C(C)C (stereo not given) |  | 11.8%
CCC/C=C/CO |  | -7%
C=CC(C)(O)CC/C=C(\C)CCC=C(C)C (stereo not given) | 49 µM (active) | 
